SMILES strings stand for the structures. Several values for one entry are separate records, joined by “and”; a condition that tells them apart may be missing. Identical values can stand only once. Results filed as inconclusive are left out. More than one record can exist for a structure, and the calls need not agree. Activity calls are given as the source filed them. How the source made its calls: active means hit-call score of the fitted dose curve at least 0.9, where 1 is the maximum; inconclusive means response in the unintended direction; inactive means score below 0.9.

The term AC50 denotes the concentration at which the activity in the assay is half-maximal.

Sequence of Nuclear receptor subfamily 4 group A member 2 (Homo sapiens) (P43354 whole entry, looked up): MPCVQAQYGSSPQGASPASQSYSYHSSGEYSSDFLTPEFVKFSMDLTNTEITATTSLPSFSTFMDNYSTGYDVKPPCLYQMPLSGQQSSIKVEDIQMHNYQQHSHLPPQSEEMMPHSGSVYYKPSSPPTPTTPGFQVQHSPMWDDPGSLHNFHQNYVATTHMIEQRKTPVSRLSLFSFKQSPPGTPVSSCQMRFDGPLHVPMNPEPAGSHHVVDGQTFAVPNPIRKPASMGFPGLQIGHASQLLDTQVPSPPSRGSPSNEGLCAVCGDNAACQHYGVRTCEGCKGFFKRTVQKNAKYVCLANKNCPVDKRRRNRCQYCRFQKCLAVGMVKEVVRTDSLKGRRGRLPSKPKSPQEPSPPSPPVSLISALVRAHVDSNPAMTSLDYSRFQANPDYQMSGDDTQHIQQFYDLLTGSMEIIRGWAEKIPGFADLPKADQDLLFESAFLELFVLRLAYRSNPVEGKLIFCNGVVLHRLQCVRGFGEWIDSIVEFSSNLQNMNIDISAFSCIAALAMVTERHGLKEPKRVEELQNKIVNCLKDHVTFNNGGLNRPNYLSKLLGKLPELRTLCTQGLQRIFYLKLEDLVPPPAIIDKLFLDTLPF

In this experiment the target is Nuclear receptor subfamily 4 group A member 2 (Homo sapiens) (UniProt P43354). In words: ATG_NURR1_TRANS: Attagene TRANS-FACTORIAL HepG2 Assay for human Nuclear Receptor Related Protein 1 (NURR1) (AID 2282985). The note with it: HepG2 Attagene TRANS reporter, mRNA readout. As for the experimental part:
ATG_TRANS is a cell-based, multiplexed-readout assay that uses HepG2, a human liver cell line, with measurements taken at 24 hours after chemical dosing in a 24-well plate.ATG_NURR1_TRANS is one of 30 assay component(s) measured or calculated from the ATG_TRANS assay. It is designed to make measurements of mRNA induction, a form of inducible reporter, as detected with fluorescence intensity signals by Reverse transcription polymerase chain reaction (RT-PCR) and Capillary electrophoresis technology.Data from the assay component ATG_NURR1_TRANS was analyzed into 1 assay endpoint. This assay endpoint, ATG_NURR1_TRANS, was analyzed in the positive analysis fitting direction relative to DMSO as the negative control and baseline of activity. Using a type of inducible reporter, measures of mRNA for gain-of-signal activity can be used to understand the reporter gene at the transcription factor-level as they relate to the gene NR4A2. Furthermore, this assay endpoint can be referred to as a primary readout, because this assay has produced multiple assay endpoints where this one serves a reporter gene function. To generalize the intended target to other relatable targets, this assay endpoint is annotated to the nuclear receptor intended target family, where the subfamily is orphan.
Human liver HepG2 cells are transiently transfected with multiple reporter transcription units (MRTUs) in 6-well plates using FuGene 6 reagent (Roche; 3 ml FuGene/1 mg DNA). The MRTU constructs are regulated by a cis-regulating element (promoter). […] A major difference between the CIS and TRANS system is that in CIS activities of endogenous TFs are measured, whereas the TRANS assay evaluates changes in activities of exogenous, chimeric NR-Gal4 proteins. […] At the end of 24 hour incubation, total RNA was isolated using TriZol reagent (Invitrogen). The isolated RNA is then reverse-transcribed using oligo(dT) primer and Mo-MLV reverse transcriptase (Invitrogen) with DNAse I (Ambion) treatment for 30 min. The one-tenth of the produced cDNA was amplified by PCR using Taq DNA polymerase (Invitrogen) and two reporter sequence-specific primers. The PCR products were fluorescently labeled by primer extension with 6-arboxyfluorescein (6-FAM) 5'-labeled reporter sequence-specific primer (2 min at 95 C, 20 s at 68 C and 10 min at 72 C) and these products were digested with 5U of HpaI (New England Biolabs) for 2h at 37 C. The fragments were purified using Qiaquick PCR columns (Qiagen), analyzed on an ABI 3130xL genetic analyzer (Applied Biosystems) with peak positions identified by using a set of X-rhodamine (ROX)-labeled MapMarker1000 molecular weight standards (BioVentures). The raw capillary electrophoresis data was processed using Attagraph software (Attagene).
As to `O=C1c2ccc(O)c(O)c2C(=O)c2c(O)ccc(O)c21`, the call was inactive. Still for that read-out and setting: next, `CCCCCCCC(OC)OC`: “inactive”. Turning to `CCCCCCOC(=O)c1ccc(O)cc1`, the AC50 is 51.4 µM (active).

On to `CCCCC(CC)C(=O)O` (stereo not given), for which the call was inactive. Turning to `FC(F)(F)C(F)(F)C(F)(F)Br`, the call was inactive.

Turning to `NC(C(F)(F)F)C(F)(F)F`, the compound was classed as inactive. For `C=CC(=O)OCCC(F)(F)C(F)(F)C(F)(F)C(F)(F)C(F)(F)C(F)(F)F`, the call was inactive. Turning to `O=C(O)CCC(F)(F)C(F)(F)C(F)(F)C(F)(F)C(F)(F)F`, the call was inactive.

For `CCCCCCCCCCCCCCCCCC[N+](C)(C)Cc1ccccc1`, the outcome was inactive. For the compound `CCN(CC)CC`, the result was inactive. For the compound `CCCC=O`, the call was inactive.

Regarding `C=CC(=O)OCCN(CC)CC`, the compound was classed as inactive. On to `Cc1ccc(C(=O)c2ccccc2)cc1`, for which the outcome was inactive. On the same count and under the same terms, for `OCC(CO)(CBr)CBr` the value was “inactive”; for `CCCCCCCCCCCC`, “inactive”. As to `O=C(NO)c1ccccc1`, the compound was classed as inactive; the concentration at half-maximal activity (AC50) was 57.6 µM (active) and 40.3 µM (active) and 58 µM (active).

Take `NCCN`: the compound was called inactive. Still for that read-out and setting: for `CCCCc1ccc2ccccc2c1S(=O)(=O)O` the value was “inactive”. Take `C=CC(C)(CCC=C(C)C)OC(C)=O` (stereo not given): the compound was called inactive. On to `O=C1OC(=O)c2cc(-c3ccc4c(c3)C(=O)OC4=O)ccc21`, for which the call was inactive.

As to `Cc1cccc2c1ccc1ccccc12`, the call was inactive.

Consider `O=C(F)C(F)(F)C(F)(F)C(F)(F)C(=O)F`, for which the result was inactive. Same read-out and setting: for `CCOC(C)=O` the value was “inactive”; for `Cc1ccc(C)c(S(=O)(=O)O)c1`, “inactive”. Regarding `CC(C)(c1ccc(Oc2ccc(N)cc2)cc1)c1ccc(Oc2ccc(N)cc2)cc1`, the AC50 was 7.23 µM (active). On to `O=C1NS(=O)(=O)c2ccccc21`, for which the compound was called inactive. Same read-out and setting: for `COc1cccc(O)c1` the value was “inactive”. Still for that read-out and setting: next, `C=CC(=C)CC/C=C(\C)CCC=C(C)C`: “inactive”; `c1cc2cccc3c4cccc5cccc(c(c1)c23)c54`: “inactive”. Turning to `O=S(=O)(O)C(F)(F)C(F)(F)C(F)(F)C(F)(F)C(F)(F)C(F)(F)C(F)(F)C(F)(F)C(F)(F)C(F)(F)F`, the call was inactive. Still for that read-out and setting: next, `CC1CCC(CO)CC1` (stereo not given): “inactive”. The same measure, in the same setting: for `NNc1nc(-c2ccc([N+](=O)[O-])cc2)cs1` the value was “inactive”; for `Nc1ccc(O)c(C(=O)O)c1`, “inactive”; for `CCC(=O)O`, “inactive”. On the same count and under the same terms, next, `O=P(O)(O)CCC(F)(F)C(F)(F)C(F)(F)C(F)(F)C(F)(F)C(F)(F)C(F)(F)C(F)(F)F`: “inactive”.

As to `CC1COCc2cc3c(cc21)C(C)(C)C(C)C3(C)C` (stereo not given), the outcome was inactive. Consider `C=CCOCC(CO)(CO)CO`, for which the compound was called inactive. For the compound `NS(=O)(=O)O`, the outcome was inactive. For `Clc1ccc(Nc2nnc(Cc3ccncc3)c3ccccc23)cc1`, the AC50 is 42 µM (active).

The record behind these values is PubChem BioAssay (EPA / NIEHS).
